Bioassay records: PubChem BioAssay, National Center for Advancing Translational Sciences (NCATS)
nsP2pro primary: inhibitors of chikungunya virus nsP2 protease | Q8JUX6 | 31,000 compounds, 1.1% hits | FRET peptide cleavage, nsP2pro, fluorescence 1 h | Potency, µM (doses to about 24.9 µM), for inactives: at the highest dose activity change, negative = inhibition, most hits filed as inhibitors | AID 1964107; further: nearly all actives have a fitted effect of over 60% in size
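FRET cleavage of 2.5 uM peptide 2 by 150 nM CHIKV protease domain at pH 8.0 (Tris, Tween 20). Compounds at 7 concentrations (up to 25 uM) preincubated 15 min. Fluorescence read after 1 h at room temperature.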
CHIKV nsP2 cell: cell-based CHIKV nsP2 protease inhibition, secondary. cell-based CHIKV nsP2 protease reporter assay. 450 compounds, 10% hits. Potency, µM (series often up to 51.1 µM), without a hit: at the highest dose activity change, negative = inhibition, usual class: inhibitors. shares compounds with nsP2pro primary; further: nearly all actives have a fitted effect of over 70% in size
NSP2 full ctr: inhibits full-length CHIKV NSP2 enzyme; shares compounds with nsP2pro primary; 410 compounds, 39% hits; AID 1964101; Potency, µM (highest dose often 50.7 µM), inactives show top-dose activity change, negative = inhibition, actives largely listed as inhibitors; Full-length CHIKV NSP2 protease enzymatic counterscreen; further: nearly all actives have a fitted effect of over 65% in size
Furin counterscr: selectivity counter-screen for CHIKV nsP2 protease inhibitors: human furin. shares compounds with nsP2pro primary. 410 compounds, 6% hits. Potency, µM (titrated, usually from 50.6 µM), for the others: at the top dose activity change, negative = inhibition, actives largely listed as inhibitors. Recombinant human furin enzymatic counterscreen, fluorogenic substrate
nsP2 NS23 pep: selectivity test for CHIKV nsP2 protease inhibitors: endogenous NS2/3 peptide; shares compounds with nsP2pro primary; Purified CHIKV nsP2 protease, endogenous NS2/3 peptide cleavage; Potency, µM (top dose mostly 51 µM), for inactives: top-dose activity change, negative = inhibition, actives largely listed as inhibitors; 410 compounds, 34% hits; further: nearly all actives have a fitted effect of over 55% in size
Papain counter: papain protease inhibition, counterscreen for nsP2pro inhibitors; shares compounds with nsP2pro primary; purified papain protease activity, enzymatic inhibition; Potency, µM (series often up to 51 µM), for the others: at the top dose activity change, negative = inhibition, actives largely listed as inhibitors; 410 compounds, 5% hits; AID 1964104
nsP2pro conf qHTS: CHIKV nsP2 protease inhibition, confirmatory qHTS | 410 compounds, 43% hits | shares compounds with nsP2pro primary | Potency, µM (highest dose often 25.5 µM), inactives show at the highest dose activity change, negative = inhibition, most hits filed as inhibitors | CHIKV nsP2 protease enzymatic activity, qHTS; further: nearly all actives have a fitted effect of over 75% in size
HCV NS3 counter: inhibits HCV NS3/4A protease in an nsP2pro selectivity counterscreen; Potency, µM (top dose mostly 50.9 µM), hits mostly inhibitors; shares compounds with nsP2pro primary; 410 compounds, 20% hits; HCV NS3/4A protease biochemical counterscreen; further: nearly all actives have a fitted effect of over 55% in size
Numbers without * were called inactive; [ ] = dose if it differs, or a comment. The full list was thinned out, with hits kept by preference. The call rests on the fitted dose curve. On the % scale 0 is the no-effect control and ±100 the full control effect; potency means the concentration at half of the fitted maximal effect.

How did Cc1cc(CN2CCC23Cc2ccccc2NC3=O)no1 (centres undefined) do in these assays?
nsP2pro primary: -16%[39.2 µM]

How did C=C1C2CCC3CC2(CC(O)C2(O)C1CC(OC1OC(CO)C(O)C(O)C1O)C2(C)C)CC3(C)O (centres undefined) do in these assays?
nsP2pro primary: 42%[10 µM]

What do the screens show for `Cc1ccc(C(=O)N2CCC3(CC2)N=C(c2cccc(Br)c2)NO3)s1`?
nsP2pro primary: 4%

How did O=C1C(=Cc2cccnc2)C(=O)c2ccccc21 do in these assays?
nsP2pro primary: inconclusive; CHIKV nsP2 cell: -11%; NSP2 full ctr: inconclusive; Furin counterscr: -10%; nsP2 NS23 pep: 18µM*; Papain counter: -7%; nsP2pro conf qHTS: 5µM*; HCV NS3 counter: inconclusive

What do the screens show for `O=C(O)c1c[nH]c2c(ccc3ccccc32)c1=O`?
nsP2pro primary: 20%

How did O=C(NC1CCCCC1)N1Cc2[nH]cnc2C[C@H]1c1nc(-c2ccc(Cl)cc2)no1 do in these assays?
nsP2pro primary: 4.5µM*; CHIKV nsP2 cell: 56%; NSP2 full ctr: 33µM*; Furin counterscr: -9%; nsP2 NS23 pep: inconclusive; Papain counter: -9%; nsP2pro conf qHTS: 10µM*; HCV NS3 counter: inactive

What do the screens show for `Cc1csc(NC(=O)c2ccc(COc3cccc(Cl)c3)o2)n1`?
nsP2pro primary: 0%

What do the screens show for `CCOC(=O)c1c(-c2ccc(C)cc2)csc1NC(=O)c1cc(-c2ccc(OC)cc2)on1`?
nsP2pro primary: -20%

How did CC/C=C\C/C=C\C/C=C\C/C=C\C/C=C\CCCC(=O)O do in these assays?
nsP2pro primary: inconclusive; CHIKV nsP2 cell: 13%[100 µM]; NSP2 full ctr: 6.7µM*; Furin counterscr: -11%[100 µM]; nsP2 NS23 pep: inconclusive; Papain counter: 33µM*; nsP2pro conf qHTS: 8.2µM*; HCV NS3 counter: inactive

What do the screens show for `Cc1cc(C(=O)N2CCOC(Cc3cccc(C(F)(F)F)c3)C2)nn1C` (centres undefined)?
nsP2pro primary: -2%

How did O=[N+]([O-])C(Br)(CO)CO do in these assays?
nsP2pro primary: 2.5µM*; CHIKV nsP2 cell: 0%; NSP2 full ctr: 9.2µM*; Furin counterscr: 2%; nsP2 NS23 pep: 9.2µM*; Papain counter: -7%; nsP2pro conf qHTS: 1.6µM*; HCV NS3 counter: inconclusive

What do the screens show for `O=C(O)CCc1ccc(-c2cccs2)n1CC(=O)Nc1ccccc1C(F)(F)F`?
nsP2pro primary: 10%; CHIKV nsP2 cell: -7%; NSP2 full ctr: -23%; Furin counterscr: -16%; nsP2 NS23 pep: -30%; Papain counter: -16%; nsP2pro conf qHTS: inconclusive; HCV NS3 counter: inactive

What do the screens show for `CN(C)C[C@@H]1CN(Cc2ccccn2)C[C@H]1NC(=O)c1ccc(Cl)s1`?
nsP2pro primary: inactive

What do the screens show for `Cn1ccnc1C(=O)N1CCC(Cc2ccc(CCC(=O)N3CCCC3)cc2)CC1`?
nsP2pro primary: inactive

Results for Cc1sc(NC(=O)Cc2ccc3c(c2)OCO3)nc1-c1ccc2c(c1)CCN2C ?
nsP2pro primary: -13%

Results for CNC(=O)[C@H]1C[C@]2(CCCCNC2=O)N(C(=O)c2cccc(C#N)c2)[C@H]1c1ccco1 ?
nsP2pro primary: -4%

Results for O=C(NC1CCCN(CCn2nc3n(c2=O)CCCC3)C1)c1ccccc1Cl (centres undefined) ?
nsP2pro primary: -4%

How did CCOC(=O)c1cccc(NCC2=CC(C)(C)Oc3ccc(OC)cc32)c1 do in these assays?
nsP2pro primary: -11%

Results for O=C(Nc1ccc(OC(F)(F)F)cc1)c1cc2ccccn2n1 ?
nsP2pro primary: -18%

What do the screens show for `C=CCNc1oc(-c2cccc3ccccc23)nc1C#N`?
nsP2pro primary: 3%

Results for Cc1nnc(-c2cnn(C)c2N)o1 ?
nsP2pro primary: -4%

Results for Cc1ccsc1CN(C)c1ncnc2ccc(-c3ccoc3)cc12 ?
nsP2pro primary: -22%

Results for COc1cccc(-c2ccc(CN3CCCC(NC(=O)c4ccc(Cl)cc4)C3)cc2)c1 (centres undefined) ?
nsP2pro primary: 1%

Results for Cc1cccc(N(C)C(=O)CN(C)S(=O)(=O)c2ccc3[nH]c4c(c3c2)CCCC4)c1 ?
nsP2pro primary: inconclusive; CHIKV nsP2 cell: -4%

Results for CC(C)(C)OC(=O)N[C@@H](Cc1ccc(OS(=O)(=O)c2cccc3cnccc23)cc1)C(=O)N1CCCN(C(=O)OC(C)(C)C)CC1 ?
nsP2pro primary: inactive

How did CCOC(=O)c1ccc2nc(C)cc(Nc3cccc(C(=O)O)c3)c2c1 do in these assays?
nsP2pro primary: 0%

What do the screens show for `O=C1CCCC2=C1C(c1cccc(Oc3ccccc3)c1)N=C(Nc1nc3ccccc3o1)N2` (centres undefined)?
nsP2pro primary: inactive

How did Cc1cc(O)c2c(c1)C(=O)c1cccc(O)c1C2=O do in these assays?
nsP2pro primary: inconclusive; CHIKV nsP2 cell: 9%; NSP2 full ctr: inconclusive; Furin counterscr: -4%; nsP2 NS23 pep: -8%; Papain counter: -6%; nsP2pro conf qHTS: inconclusive; HCV NS3 counter: inactive

Results for O=C(/C=C/c1ccc(O)c(O)c1)O[C@@H]1C[C@@](O)(C(=O)O)C[C@@H](O)[C@@H]1O ?
nsP2pro primary: -6%

What do the screens show for `C=C1C(OC2OC(CO)C(O)C(O)C2O)CC2C(C)(C)C(O)CCC2(C)C1CC/C(C)=C\COC(=O)CC(=O)O` (centres undefined)?
nsP2pro primary: 19%[10 µM]
